Out of some 2,100 compounds screened, about 180 (8.6%) showed an effect of 50% or more. For the sample, strong results were picked, then their nearest neighbours and some compounds at random.
tested on: MOLM1 and UCSD/AML1 (averaged); test: cell viability relative to DMSO control (POC); higher = less growth inhibition; settings: 1 µM; 72 h
Protocol: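 Primary viability screen in the 3q26 EVI1-high AML cell lines MOLM1 and UCSD/AML1 (1.5e3 cells/well, 384-well), compounds at 1 uM for 72 h. ATP CellTiter-Glo read-out given as percent of viable cells over DMSO control (POC), averaged over duplicates. DMSO was the negative control and 5 uM etoposide the positive control. This mapping covers the MicroSource Spectrum and Selleck anticancer libraries (drug names).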

SMILES	cell viability [%]
CC1=CC(=O)c2c(O)cccc2C1=O	74.6
Cc1c(O)c(O)cc2c1CC=C1[C@@]2(C)CC[C@@]2(C)[C@@H]3C[C@](C)(C(=O)O)CC[C@]3(C)CC[C@]12C	11.5
CC[C@@]1(O)C[C@H](O[C@H]2C[C@H](N(C)C)[C@H](O)[C@H](C)O2)c2c(cc3c(c2O)C(=O)c2c(O)ccc(O)c2C3=O)[C@H]1C(=O)OC	0.762
CCCCCCCCCCCCCCCC[n+]1ccccc1	62.3
COc1cc2c(cc1O)CCN[C@@H]2C	112
O=C1NC(=O)C(=O)C(=O)N1	100
COc1ccc2c(c1OC)C(=O)O[C@@H]2[C@H]1c2cc3c(cc2CCN1C)OCO3	88
CC(C)c1cc2c(c(O)c1O)[C@@]1(C(=O)O)CCCC(C)(C)[C@@H]1CC2	107
O=P1(NCCCl)OCCCN1CCCl (stereo not given) [Ifosfamide]	105
CCC(C)C(=O)OC1CC2(C)C(c3ccoc3)OC(=O)CC23OC2(C)OC34C(OC(=O)C(C)C)C3(O)C(OC(=O)C5(C)OC5C)C5(C)CC3(O)C(C)(C5CC(=O)OC)C14O2 (stereo not given)	91.2
C[N+]1(C)CCc2cc3c(cc2[C@H]1[C@@H]1OC(=O)c2c1ccc1c2OCO1)OCO3	104
O=P1(NCCCl)OCCCN1CCCl (stereo not given)	105
O=C(O)Cc1cnc[nH]1	101
N#C/C(=C\c1cccc(O)c1)C(=O)O [alpha-CYANO-3-HYDROXYCINNAMIC ACID]	94.3
COc1ccc2c(c1OC)C(=O)O[C@H]2[C@H]1c2cc3c(cc2CCN1C)OCO3	93.9
C=C(C)[C@H]1Cc2c(ccc3c2O[C@@H]2COc4cc(OC)c(OC)cc4[C@@H]2C3=O)O1	26.4
CN(C)C(=S)SSC(=S)N(C)C	1.29
CC(C)N(CCC(C(N)=O)(c1ccccc1)c1ccccn1)C(C)C (stereo not given)	113
CC(=O)O[C@H]1[C@H]2[C@@H](OC(=O)Cc3ccccc3)[C@@H](C)C[C@]2(OC(C)=O)C(=O)/C(C)=C/[C@@H]2[C@H](CC[C@@]13CO3)C2(C)C	96.8
COc1cc2ccc(=O)oc2c2ccoc12	104
CC(=O)[O][Hg][c]1ccccc1	1.17
C[C@@H](N)[C@@H](O)c1ccccc1	106
C[C@@H]1CC[C@]2(NC1)O[C@H]1C[C@H]3[C@@H]4CC=C5C[C@@H](O)CC[C@]5(C)[C@H]4CC[C@]3(C)[C@H]1[C@@H]2C	94.1
COC(=O)[C@@H]1C[C@H](OC(C)=O)C(=O)[C@H]2[C@@]1(C)CC[C@H]1C(=O)O[C@H](c3ccoc3)C[C@]21C	104
COc1cc2c(cc1OC)[C@H](C)NCC2	94.2

— the supplement of paper PMC11150407
